# D1 potentiator: human D1 dopamine receptor positive modulation | P21728 | HEK293 TREx D1 cells, calcium flux, dopamine EC20 potentiation | potentiation, % at 10 µM | 0.036% of 360,000 active | AID 504651; in the data active means potentiation above about 30%; further: 0% is about no effect
# TRHR ag: agonists of human TRH receptor. activation, % at 2 µM. 0.18% of 360,000 active. AID 493084. TRHR cells, calcium flux fluo-8, FDSS agonist mode. P34981; further: 0% is about no effect
# Target sequence (P34981 whole entry, looked up): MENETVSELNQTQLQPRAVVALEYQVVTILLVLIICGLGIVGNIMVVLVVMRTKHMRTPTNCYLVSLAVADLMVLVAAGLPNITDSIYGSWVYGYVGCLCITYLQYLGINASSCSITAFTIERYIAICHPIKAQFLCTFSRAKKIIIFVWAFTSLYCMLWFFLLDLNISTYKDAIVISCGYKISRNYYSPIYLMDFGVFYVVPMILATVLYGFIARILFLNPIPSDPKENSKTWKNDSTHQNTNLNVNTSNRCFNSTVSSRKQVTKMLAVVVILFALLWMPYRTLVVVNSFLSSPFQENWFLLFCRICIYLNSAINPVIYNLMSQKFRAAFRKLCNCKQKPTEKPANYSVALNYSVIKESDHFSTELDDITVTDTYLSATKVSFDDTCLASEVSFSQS
#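 In this calcium-flux screen, cells bearing human TRHR are dye-loaded with fluo-8, baselined for 10 cycles, then exposed to library compounds; positive kinetic calcium responses during the agonist phase mark hits, with TRH as control.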
# D1 antagonist: blocks dopamine activation of the human D1 receptor | P21728 | HEK293 TREx D1 cells, calcium flux, dopamine EC80; hits give low values | activity change, negative = inhibition, % at 10 µM | 3.2% of 360,000 active; in the data active means activity change below about -30%; further: on the % scale 0 is the no-effect control and ±100 the full control effect
#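 Using tetracycline-induced force-coupled D1 Hek293 cells and a calcium dye, signals were followed for 180 s after compound, then for 180 s after EC80 dopamine, to detect inhibitors.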
# TRHR enhancer: allosteric enhancers of human TRH receptor; 0.66% of 360,000 active; P34981; enhancement, % at 2 µM; AID 493056; TRHR cells, fluo-8 calcium fluorescence, EC20 TRH enhancement; in the data active means enhancement above about 30%; further: 0% is about no effect
#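 Enhancer read-out: after compound pinning and an initial kinetic agonist-mode read, an EC20 of TRH (10 nM final) was injected and fluo-8 calcium signal (Ex 480/Em 530) followed at 1 s/cycle for 100 cycles in TRHR-expressing cells.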
# D1 ag: human D1 receptor agonism. P21728. HEK293 T-REx D1 cells, calcium flux, agonist mode. activation, % at 2 µM. 1% of 360,000 active. AID 504660; further: 0% is about no effect
#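 Inducible HEK293 T-REx D1 cells, force-coupled to calcium signalling, were plated at 4000 cells/well with tetracycline and held overnight at 30 C. After no-wash calcium dye loading, compound-evoked calcium rise over 180 s flagged agonists.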
# Active calls of the source: *; · = not tested or not shown. Shown are actives, neighbours in structure and some others; about 4.7% of the full set was active somewhere. Unless noted, no stated cut-off is given here; in the data, active means activation above about 30%; inactive means the rest.
SMILES,D1 potentiator,TRHR ag,D1 antagonist,TRHR enhancer,D1 ag
Cn1c(=O)n(C)c2cc(CNCCc3ccccc3F)ccc21,0,1,-3,3,3
CCN(CC)c1ccc(N=Cc2c(O)n(-c3ccc(Cl)cc3)c(=O)[nH]c2=O)cc1,-6,2,-38*,-1,6
Nc1ccc2nonc2c1[N+](=O)[O-],2,17,-12,4,92*
O=C(Nc1ccc2c(c1)OCCO2)c1cccn(Cc2cccc([N+](=O)[O-])c2)c1=O,-2,0,·,-3,-2
Cc1nonc1OCCNCCNc1ccc([N+](=O)[O-])c2cccnc12,0,0,-35*,-12,6
N#Cc1cccc(NC(=O)c2sc3nc4c(cc3c2N)N2CCC4CC2)c1,-1,1,-10,-12,0
CN1C(=O)C(=Cc2ccc(OCC(=O)Nc3ccccc3)cc2)C(=O)N(C)C1=O,-1,0,-34*,-1,4
O=C(c1ccc(N2CC3CC(C2)c2cccc(=O)n2C3)c([N+](=O)[O-])c1)N1CCCCC1 (stereo not drawn),0,-1,-53*,-1,1
COc1cc(CCN)ccc1O,-4,-1,10,7,1
CCN(CC)CCCN=C(C)c1c(O)n(-c2ccccc2)c(=O)[nH]c1=O,-1,1,6,0,4
COc1ccc(Cc2nccc3cc(OC)c(OC)cc23)cc1OC,-3,0,-32*,-5,8
COC(=O)C1=C(c2ccccc2OCc2ccccc2)C[C@@H]2CC[C@H]1N2C(=O)NCCc1ccc(F)cc1,-6,1,-39*,-6,3
COc1ccc(C2CC(=O)Oc3c2c(=O)oc2ccccc32)c(OC)c1OC (stereo not drawn),0,-4,0,8,1
Cc1cccc(-c2nc(CN3C(=O)CN=C(c4ccccc4)c4ccccc43)c(C)o2)c1,-1,-1,0,-13,2
Cc1ccc(-n2c(/C=C/c3cccc4ccccc34)nc3ccccc3c2=O)cc1,-3,0,-6,16,4
Cc1cc(C)cc(-n2c(/C=C/c3cccc(F)c3)nc3ccccc3c2=O)c1,0,-1,6,-2,-3
CC(C)CNc1c2c(nc3ccccc13)CCC2,-4,1,-12,6,9
COC(=O)C1=C(c2cccc(OCc3ccccc3)c2)C[C@@H]2CC[C@H]1N2C(=O)NCc1cccc(OC)c1,29,1,·,5,9
COC(=O)C1=C(c2ccc3ccccc3c2)C[C@@H]2CC[C@H]1N2C(=O)NCc1ccc(C(F)(F)F)cc1,1,1,20,13,4
CC(=O)Nc1ccc(OC(=O)N(C)c2ccccc2)cc1,-3,1,12,3,3
Nc1ccccc1C(=O)OCC(=O)c1ccc2c(c1)OCCO2,-13,-1,-33*,7,13
O=C(O)Cn1cc(/C=C2\C(=O)NC(=O)N(c3ccc(Br)cc3)C2=O)c2ccccc21,-5,1,-31*,-12,4
C=CCn1c(O)c(C=Nc2ccc(N(CC)CC)cc2)c(=O)[nH]c1=O,-4,11,-5,8,31*
COc1ccc(C)cc1NC(=O)c1cccn(Cc2cccc([N+](=O)[O-])c2)c1=O,5,1,·,4,0
N#Cc1ccc(NC(=O)CN2C(=O)NC3(CCCCCCC3)C2=O)cc1Cl,2,0,-57*,0,2
SMILES,D1 potentiator,TRHR ag,D1 antagonist,TRHR enhancer,D1 ag
COCCCNC(=O)c1c(NC(=O)c2ccccc2Cl)n(Cc2ccccc2)c2nc3ccccc3nc12,-3,9,2,-6,40*
COC(=O)C1=C(c2ccc(F)cc2OCc2ccccc2)C[C@@H]2CC[C@H]1N2C(=O)NCc1ccccc1,-3,0,-9,-9,2
CC(C)C[C@H](NC(=O)[C@@H]1CCCN1C(=O)[C@@H](N)Cc1ccc(O)cc1)C(=O)NCC(N)=O,7,1,-37*,-3,1
CN1CCc2nc(SCc3ccccc3Br)c(C#N)cc2C1,-1,2,-35*,-3,2
O=C(COc1ccccc1Cl)N1CCN(CCc2ccncc2)CC1,-1,0,4,2,10
Cc1cc(C)cc(NC(=O)CN2C(=O)CN=C(c3ccccc3)c3cc(Cl)ccc32)c1,-1,0,-7,-3,3
O=C(c1ccc2c(c1)OCO2)C1CCCN(Cc2ccc(F)c(F)c2)C1 (stereo not drawn),-7,0,-34*,-3,9
COC(=O)c1cc(C(O)(C(=O)OC)C(F)(F)F)c(/N=C/N(C)C)s1 (stereo not drawn),-6,0,-8,39*,1

# Screening data (PubChem BioAssay)
